In the library only some 4.9% were active in any assay of this set; here they are far more common.
SKKanGAS inh = inhibitors of SKKanGAS S. pyogenes growth in kanamycin (SK-promoter or general growth effect) | hit rate 1.3% among 300,000 | AID 1662 | inhibition, % at 7.5 µM | BacTiter-Glo, 6 h;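 active = mean replicate score, as percent of positive control median, at least 50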;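 note: strain carries kanamycin resistance gene driven by streptokinase promoter and grows in 40 µg/ml kanamycin; loss of luminescence reflects streptokinase promoter inhibition or plain growth inhibition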
TIM10 inh = inhibits growth of TIM10 yeast strain. S. cerevisiae TIM10 strain growth, BacTiter-Glo luminescence, 24 h. inhibition, % at 10 µM. hit rate 1.4% among 330,000. AID 463195;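 active = inhibition of 40% or more at the single tested concentration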;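 note: wild-type TIM10 isogenic control strain grown at permissive 25 °C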
tim23-1 inh = growth inhibitors of tim23-1 mutant yeast | AID 463212 | hit rate 1.3% among 330,000 | inhibition, % at 20 µM | S. cerevisiae tim23-1 growth, BacTiter-Glo luminescence, 24 h;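 active = growth inhibition of the mutant yeast at or above 50%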;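 note: temperature-sensitive mutant grown at 25 °C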
tim10-1 inh = growth inhibitors of tim10-1 mutant yeast; S. cerevisiae tim10-1 ts strain growth, BacTiter-Glo, 24 h; inhibition, % at 20 µM; hit rate 2.2% among 330,000; AID 463190;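 active = inhibition of at least 40%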;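 note: mutant grown at 25 °C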
NALP1 yeast inh = NALP1 inhibition | S. cerevisiae NALP1/ASC/caspase-1 growth, X-gal OD620, 72 h | inhibition, % at 10 µM | hit rate 0.61% among 280,000 | AID 2071; in the data active = inhibition mostly above about 24%, no sharp cut-off; inactive = mostly below about 32%
NALP3 yeast inh = inhibitors of NALP3 inflammasome in yeast; Yeast reconstituted NLRP3/ASC/caspase-1, beta-gal luminescence, 24 h; hit rate 0.39% among 330,000; inhibition, % at 10 µM;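 active = inhibition of 50% or more; inactive = inhibition below 50%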
tim10-1 conf = tim10-1 yeast growth inhibition, confirmed; hit rate 56% among 7,400; shares compounds with tim10-1 inh; AID 463213; inhibition, % at 20 µM; S. cerevisiae tim10-1 ts strain growth, BacTiter-Glo, 24 h;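 active = inhibition of yeast growth at or above a set limit in either of two repeat tests at 20 µM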;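 note: tim10-1 mutant grown at permissive 25 °C to find synthetic lethal compounds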
Each line names hits and unclear results; the compound was inactive in the other large screens (follow-up assays come after a bar, where shown).

COc1ccc(CCNC(=O)C2c3ccccc3C(=O)N2CCC(C)C)cc1OC (stereo not given)	none
CC(C)Oc1ccccc1C1Nc2ccccc2C(=O)N1c1ccc2c(c1)OCCO2 (stereo not given)	tim10-1 inh 45.7 | tim10-1 conf inactive
Cc1sc2ncnc(Sc3ccccc3C(=O)Nc3ccccc3Cl)c2c1C	tim10-1 inh 43 | tim10-1 conf inactive
Cc1ccc(NC(=S)N2CCN(c3ccccc3F)CC2)c(C)c1	none
O=c1cc(C(F)(F)F)nc(SCc2cccc3ccccc23)[nH]1	tim10-1 inh 40 | tim10-1 conf inactive
CSc1nc(N)nc(-c2cccs2)c1C#N	tim10-1 inh 48 | tim10-1 conf 36
COc1cc2nc(N3CCN(c4cc(C)ccc4C)CC3)nc(N)c2cc1OC	tim10-1 inh 44.9 | tim10-1 conf inactive
CCN(CC)c1ccc(/C=C(/C#N)c2nc3ccc(C)cc3[nH]2)c(OC(C)C)c1	none
COc1ccccc1N(C)S(=O)(=O)c1ccc(C(=O)Nc2ccc(N3CCOCC3)cc2)cc1	tim10-1 inh 47 | tim10-1 conf 33
CC(=O)c1cc(Cl)ccc1OC(=O)c1ccco1	none
CN(C(=S)Nc1ccc(Oc2ccccc2)cc1)C1CCCCC1	tim10-1 inh 40 (no result: NALP1 yeast inh) | tim10-1 conf inactive
CC(C)(C)C(=O)N1CCN(c2nc3ccccc3s2)CC1	tim10-1 inh 47 | tim10-1 conf inactive
Cc1cc(NC(=O)COC(=O)Cn2[nH]c(=O)c3ccccc3c2=O)c([N+](=O)[O-])cc1C	none (no result: SKKanGAS inh, NALP1 yeast inh)
COc1cccc(C2c3[nH]c4ccccc4c3C[C@H]3C(=O)N(c4ccccc4C(=O)N4CCC(C(=O)O)CC4)C(=O)N23)c1 (stereo not given in full)	none
COCCn1c(SCC(=O)OC(C)C)nnc1-c1ccccc1	none
Cc1c(NC(=O)/C(C#N)=C/c2ccc(-c3ccc(Cl)cc3)o2)c(=O)n(-c2ccccc2)n1C	tim10-1 inh 41.6 | tim10-1 conf 29.8
Nc1c(C(=O)Nc2ccccc2)c2nc3ccccc3nc2n1CCCN1CCOCC1	tim10-1 inh 64 (no result: NALP1 yeast inh) | tim10-1 conf 44
CSCCC(NC(=O)c1ccco1)C(=O)N1CCN(Cc2ccccc2)CC1 (stereo not given)	none (no result: NALP1 yeast inh)
Cc1cc(OCc2cc(C(=O)NC(C)c3c(C)nn(C)c3C)no2)cc(C)c1Cl (stereo not given)	tim10-1 inh 46 | tim10-1 conf inactive
CCC(CC)C(=O)Nc1ccc(Cl)c(Cl)c1	tim10-1 inh 41 | tim10-1 conf inactive
O=C(Nc1ccccc1N1CCOCC1)c1ccc2ccccc2n1	tim10-1 inh 41 | tim10-1 conf inactive
N#Cc1ccccc1COC(=O)CCCC1=NS(=O)(=O)c2ccccc2N1	none
CN(C)c1ccc(/C=N/NC(=O)C(=O)/C=C2\NC3(CCCC3)Cc3ccccc32)cc1	tim10-1 inh 42 | tim10-1 conf inactive
Cc1ccc(C(=O)O/N=C(\N)c2cccc([N+](=O)[O-])c2)cc1	tim10-1 inh 52 | tim10-1 conf 72
CC(/C=C1\SC(=S)N(NC(=O)c2cccc(O)c2)C1=O)=C\c1ccccc1	tim10-1 inh 51.2 | tim10-1 conf 30.6
COc1ccccc1C(=O)NCCC(=O)Nc1ccc(S(=O)(=O)N2CC(C)CC(C)C2)cc1 (stereo not given)	none (no result: SKKanGAS inh, NALP1 yeast inh)
O=[N+]([O-])c1ccc(S(=O)(=O)NCC(c2cccnc2)N2CCc3ccccc32)cc1 (stereo not given)	none (no result: NALP1 yeast inh)
Cc1ccsc1CN1CC(=O)N(c2c(C)cccc2C)C1=S	tim10-1 inh 45 | tim10-1 conf 36
CCOc1ccc(OCC)c(S(=O)(=O)n2ccnc2C)c1	none
Cc1[nH]c2ccc(C(=O)N3CCN(c4ccc(F)cc4)CC3)cc2c1C	tim10-1 inh 54.4 | tim10-1 conf inactive
COc1cccc(CN2CCN(S(=O)(=O)c3ccc(Cl)s3)CC2)c1	none
O=C(/C=C/c1cccnc1)c1ccc(F)c(F)c1	tim10-1 inh 40 | tim10-1 conf inactive
COc1ccc(-c2nnc(NC(=O)c3ccc4c(c3)OCCO4)o2)cc1	none
NS(=O)(=O)c1ccc(CCN=Cc2ccccc2O)cc1	none
